The list is not random: actives were taken first. Their share in the collection is about 3.6%.
Pf apPOL block = Pf-apPOL DNA polymerase inhibition; inhibition, % at 10 µM; 210,000 tested, 0.25% active; Recombinant Pf-apPOL, molecular beacon fluorescence, 1.5 h; AID 1794808
mHTT CaM bind = disrupts binding of mutant huntingtin to calmodulin; AlphaScreen His-mHTT/GST-CaM binding, luminescence; inhibition, % at 15 µM; 190,000 tested, 3.6% active
Of the large screens only hits and unclear results are named; the others gave an inactive call. No stated cut-off is given here; in the data, active means inhibition above about 50%; inactive means the rest.

COc1ccc2cc(C(=O)NC(C)=O)c(=Nc3ccc(F)cc3)oc2c1	none
O=C(Nc1ccc(-c2nc3ccccc3s2)c(O)c1)c1ccccc1F	none
N#CSCC(=O)N1c2ccccc2Sc2ccc(C(F)(F)F)cc21	none
CC(=O)c1cccc(NC(=O)COc2ccc(Cl)cc2)c1	none
CCCC(=O)Nc1nnc(C2CC(=O)N(c3ccc(Cl)cc3)C2)o1 (centres undefined)	none
Cc1ccc(NC(=O)N2CCCC2c2ccccc2C)cc1F (centres undefined)	none
CC(C)c1ccc2oc(-c3cc(N)ccc3O)nc2c1	mHTT CaM bind 62.1
O=C(Nc1ccc2c(c1)OCCO2)N1CCC2(CC1)Nc1ccccc1-n1cccc12	mHTT CaM bind 62
O=C(NC1CC2CC1N(C(=O)Nc1ccc(Cl)cc1F)C2)c1cccs1 (centres undefined)	none
Cc1ccc(N2CN(Cc3cccc(C#N)c3)S(=O)(=O)c3cccnc32)cc1	none
Cc1cc(C)n(-c2ccc(C(=O)N3CCN(c4ccccc4)CC3)cn2)n1	none
COc1cccc(NC(=O)C2CC(=O)N(CCc3c[nH]c4ccc(Cl)cc34)C2)c1 (centres undefined)	none
CCCOc1ccc(-c2[nH]ncc2Oc2ccccc2)c(O)c1	mHTT CaM bind 80.0
Cc1ccc(N2CC(C(=O)NCc3ccc4c(c3)OCO4)CC2=O)cc1 (centres undefined)	none
COc1ccc(C=C2Oc3cc(OCC(=O)c4ccc(OC)cc4)ccc3C2=O)cc1	none
Cc1ccc(N2CC(C(=O)NCc3cccc(F)c3)CC2=O)cc1 (centres undefined)	none
Cc1nc2ncccn2c1-c1csc(NCc2ccccc2)n1	none
Fc1ccc(CSc2ncccn2)c(Cl)c1	none
CC(C)CC1C(=O)N(Cc2cn(Cc3ccco3)nn2)CCS(=O)(=O)N1Cc1ccc(-c2ccc(F)nc2)cc1 (centres undefined)	mHTT CaM bind 60.3
Cc1ccc(C(=O)NC(Nc2ccccc2C)C(Cl)(Cl)Cl)cc1 (centres undefined)	none
CC1(C)C(C=C(Cl)Cl)C1C(=O)Nc1ccccc1[N+](=O)[O-] (centres undefined)	mHTT CaM bind 56
CN(C)c1nc(N)nc(CSCCCCCCCCSCc2nc(N)nc(N(C)C)n2)n1	none (no result: Pf apPOL block)
Cc1ccc(NC(=O)c2cccc3[nH]cc(CN4CCCC4)c23)cc1	none
CCOc1ccccc1NC(=O)c1cc(C)n2nccc2n1	none
Cn1cccc1-c1cc2n(n1)CCCN2C(=O)CCC(=O)N1CCc2ccccc2C1	mHTT CaM bind 54.4
COc1ccc(C2C3=C(CCCC3=O)N=C3c4ccccc4C(=O)C32)cc1OC (centres undefined)	none
CCOc1ccc(NS(=O)(=O)c2ccc(NS(=O)(=O)c3ccccc3)cc2)cc1	none
COc1ccc(CN2CCc3nc(N4CCC(C)CC4)ncc3C2)cc1	none
Nc1cc(S(=O)(=O)O)c(N)c2c1C(=O)c1ccccc1C2=O	none (no result: mHTT CaM bind)
Cc1ccc(CNC(=O)c2ccccc2C)cc1	none
O=C(O)CNC(=O)C(Cc1cnc[nH]1)NC(=O)C1CCC(=O)N1 (centres undefined)	none
O=C(Cc1ccc(F)cc1)Nc1nnc(C2CC(=O)N(c3ccc(F)cc3)C2)o1 (centres undefined)	mHTT CaM bind 80.0
CCc1cc(C2CCCN2C(=O)c2cnn3c(C(F)F)cc(-c4ccccc4)nc23)on1 (centres undefined)	none
CCCn1cnc2c1c(=O)n(C1CCCCC1)c(=O)n2-c1ccccc1	none
COc1ccccc1N1CCN(C(=O)C2CCCc3c2[nH]c2ccccc32)CC1 (centres undefined)	mHTT CaM bind 58.8
CCCN1CC=C2C(C#N)=C(N)C(C#N)(C#N)C(c3ccc(-c4ccccc4)cc3)C2C1 (centres undefined)	mHTT CaM bind 63.0
CCC(=O)N(C)CC(=O)N1N=C(c2ccccc2Cl)CC1c1ccccc1Cl (centres undefined)	mHTT CaM bind 59.7
O=C(Nc1ccc(F)c(F)c1)c1ccc(N2CC3CC(C2)c2cccc(=O)n2C3)c([N+](=O)[O-])c1 (centres undefined)	none
O=C(NCc1ccc(Cl)cc1)c1nc(-c2ccncc2)cs1	mHTT CaM bind 66
O=C(CSc1ccccc1)Nc1nnc(-c2cc(Cl)sc2Cl)o1	none
CC(=O)N1CCc2ccccc2C1C(=O)NC1CCCC1 (centres undefined)	none
O=C(c1ccc2c(c1)OCO2)n1cccn1	Pf apPOL block 66.5
Cc1ccn2c(-c3csc(Nc4ncccn4)n3)c(C)nc2c1	none
CCC1=NN(C(=O)c2ccccc2)C(O)(c2ccc(Br)cc2)C1 (centres undefined)	none
CSCCC(C(O)=C(C#N)c1nc2ccccc2[nH]1)N1C(=O)c2ccccc2C1=O (centres undefined)	mHTT CaM bind 67
Cc1cc(OC(=O)c2ccc3c(c2)OCO3)cc2c1C(=O)C(=Cc1cccnc1)O2	none
Cn1ccc2c(cc(C(=O)NCc3ccc(F)cc3)n2C)c1=O	none
Nc1ncnc(Sc2nc3ccccc3[nH]2)c1[N+](=O)[O-]	mHTT CaM bind 79
COc1ccccc1-c1ccc(C=CC(=O)c2ccco2)o1	mHTT CaM bind 58
Cc1ccccc1CC(=O)N1CCCN(c2cc(-c3ccccc3)[nH]n2)CC1	mHTT CaM bind 61
COc1ccc(-c2csc(Nc3cc(C)ccn3)n2)cc1	none
COc1ccc(/C=C(\C#N)c2nn(-c3ccccc3)c(N)c2C#N)c(OC)c1	none
O=c1c(-c2ccc(O)cc2)coc2cc(O)cc(O)c12	none (no result: mHTT CaM bind)
Cc1ccc(C2C(=C(O)c3ccccc3)C(=O)C(=O)N2c2nccs2)cc1 (centres undefined)	none
COc1cccc(Nc2ncc3c(n2)CCN(Cc2ccc(N(C)C)cc2)C3)c1	mHTT CaM bind 73.0
CCc1nc(NCC2CC2)c2c(C)nn(-c3ccccc3)c2n1	none
Cc1ccc(C2C(C#N)=C(N)Oc3c2sc2ccccc32)o1 (centres undefined)	mHTT CaM bind 86
CCCN1C(=O)/C(=C\c2nc3ccccc3c(=O)[nH]2)c2cc(Br)ccc21	mHTT CaM bind 68
COc1ccccc1NC(=O)CN(C)S(=O)(=O)c1ccc2[nH]c3c(c2c1)CCCC3	none
O=C(NCc1ccccn1)C1CCN(c2cncnc2N2CCOCC2)CC1	none
Cc1cccc(CN2CCCn3nc(C(=O)NCCCN4CCCC4)cc3C2=O)c1	none
Cc1ccccc1/C=C1\N=C(c2ccc(C)c([N+](=O)[O-])c2)OC1=O	mHTT CaM bind 55.0
CCN1c2cc(C)ccc2-n2cccc2C12CCN(C(=O)Nc1ccccc1F)CC2	none
COc1ccc(-c2csc(/C(C#N)=C/c3ccco3)n2)cc1	none
O=C(Cn1ccc2c(=O)[nH]ccc21)Nc1cccc(Cl)c1	Pf apPOL block 78.6
O=C(CCCN1C(=O)c2cccnc2C1=O)NC(c1ccccc1)c1ccccc1	none
CCC(=O)N1CCc2cc(N3CC(C(=O)Nc4ccc(C)cc4C)CC3=O)ccc21 (centres undefined)	none
COCC(C)(O)CNC(=O)c1cc(Cl)ccc1Cl (centres undefined)	none
Cc1ccc(NS(=O)(=O)c2cccc3c2C(=O)c2ccccc2C3=O)c(C)c1	mHTT CaM bind 57.0
O=C1/C(=C/c2ccc([N+](=O)[O-])cc2)Sc2ccccc21	Pf apPOL block 89
O=C(COc1cccc(Cl)c1)NCc1ccco1	none
CC(O)CNc1c([N+](=O)[O-])c(=O)n(C)c2ccccc12 (centres undefined)	Pf apPOL block 70
CN(C)Cc1c(O)ccc2c(-c3ccccc3)cc(=O)oc12	none
COc1ccc(C2=N/C(=C\c3ccco3)C(=O)O2)c(Br)c1	none
Cc1ccc(-c2cc(C(=O)Nc3ccncc3)c3ccccc3n2)o1	mHTT CaM bind 74
CNC(=O)c1cc(C)nc2ccc(C)cc12	Pf apPOL block 83.9
C/C=C/COc1nc2c(c(=O)n(C)c(=O)n2C)n1C	none

Screens (PubChem BioAssay)
